Each structure is given as a SMILES string. Screen size: about 330,000 compounds; about 1,900 (0.58%) were called active. About 4% were inconclusive and are not listed. Cut-off read from the data, not from the text of the source: inconclusive = inhibition above about 70% without an active follow-up result; inactive = below that. Only a sample is shown. Entries with a potency or affinity are not part of this list.

The nature of the assay: M. tuberculosis growth inhibition, HTS (AID 449762).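 Note: bacterial growth assessed after seven days of incubation.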 The following applies: M. tuberculosis H37Rv growth inhibition, 7H9 media; at 25 µM; hits give high values.
Consider `Nc1c(C(=O)c2ccc(Cl)cc2)oc2ccccc12`, for which the inhibition (as a rule, the drop in the measured response relative to a control, in per cent) is -21.2% (inactive).
For `Cc1cc(C)c(NC(=O)C(C)(C)C)c(Cl)c1`, the inhibition was -1.65% (inactive).
Consider `COc1ccc(C(CNC(=O)C(C)(C)Oc2ccc(Cl)cc2)N2CCCCC2)cc1` (configuration not stated), for which the inhibition was -12.8% (inactive).
The value for `COc1ccc(C(CNC(=O)C(C)(C)Oc2ccc(Cl)cc2)N2CCCC2)cc1` (configuration not stated) was -9.42% (inactive); that for `CCN(CC)S(=O)(=O)c1ccc(NC(=O)c2ccc(Cl)nc2)cc1` was 4% (inactive); that for `O=C(O)c1ccccc1/C=N/Nc1ccc(S(=O)(=O)N2CCCC2)cc1[N+](=O)[O-]` was -1.83% (inactive).
The value for `COc1ccc(Cc2nc3ccc(C(=O)N(C)C(C)c4nccs4)cc3o2)cc1` (configuration not stated) was 1.57% (inactive); that for `COc1ccc(-c2ccc([C@H]3[C@H]4C=CC[C@@H](C)[C@@H]4C(=O)N3Cc3ccccc3)c(F)c2)cc1C` was -3.73% (inactive); that for `CCC(C)n1ncn(-c2ccc(N3CCN(c4ccc(OCC5COC(Cn6cncn6)(c6ccc(Cl)cc6Cl)O5)cc4)CC3)cc2)c1=O` (configuration not stated) was -3.37% (inactive).
Turning to `CC1(c2ccc(Cl)cc2Cl)OCC(Cn2ccnc2)O1` (configuration not stated), the inhibition was -2.41% (inactive).
As to `FC(F)(F)c1cc(N2CCNCC2)c2ccccc2n1`, the inhibition was 4.5% (inactive).
On to `COc1ccc2cc(S(=O)(=O)NCc3cccnc3)ccc2c1`, for which the inhibition is -6.19% (inactive).
In the case of `Oc1ccccc1-c1nnc(COc2ccc(Cl)cc2Cl)o1` it was 2.32% (inactive); in that of `c1ccc(OCc2nnc(-c3ccccc3)o2)cc1`, 3.84% (inactive).
As to `Cc1ccccc1C(=O)Nc1cccc(-c2cn3ccccc3n2)c1`, the inhibition is 35.7% (inactive).
On to `O=C(O)CCC(=O)Nc1nnc(C(F)(F)F)s1`, for which the inhibition is 5.81% (inactive).
The value for `Cc1nnc(NC(=O)CCC(=O)NC2CCCCCCC2)s1` was 2.33% (inactive); that for `CC(=O)c1cccc(S(=O)(=O)NCCC(=O)NC2CCCCCC2)c1` was 2.95% (inactive).
`CCN(CC)S(=O)(=O)c1ccc(NC(=O)c2ccc(Sc3nncn3C)c([N+](=O)[O-])c2)cc1`: the inhibition is 3.9% (inactive).
On to `COCCn1c(O)c(/C=N/NC(=O)CSC(=S)N2CCCC2)c(=O)[nH]c1=S`, for which the inhibition is -6.24% (inactive).
As for `CCOc1ccccc1NC(=O)C1CCCN(c2c(CC)c(C)nc3ncnn23)C1` (configuration not stated), the inhibition was 3.2% (inactive).
As for `CCN(c1cccc(C)c1)S(=O)(=O)c1nnc(NC(=O)c2ccco2)s1`, the inhibition is -5.15% (inactive).
In the case of `CC(C)Cn1c2c(c(O)c(C(=O)Nc3nccs3)c1=O)CCCC2` it was 8.72% (inactive); in that of `Cc1csc(NC(=O)c2c(O)c3c(n(CC(C)C)c2=O)CCCC3)n1`, 65.9% (inactive).
`CC(=C1C(=O)c2ccccc2C1=O)N1CCN(c2ccc(F)cc2)CC1`: the inhibition was -0.18% (inactive).
Consider `O=C(O)c1ccccc1SSc1ccccc1C(=O)O`, for which the inhibition was -0.04% (inactive).
The value for `CCC(Sc1ccccc1C(=O)O)C(=O)O` (configuration not stated) was 5.4% (inactive); that for `COc1ccc(CN2CCN(Cc3cccc(Oc4ccccc4)c3)CC2)c(OC)c1OC` was 22.7% (inactive).
On to `Cn1c(C(=O)N2CCCC(C(=O)NCCCSC3CCCCC3)C2)cc2sccc21` (configuration not stated), for which the inhibition was 67.2% (inactive).
Consider `Cc1cc(C)n2nc(N)c(N=Nc3ccc4c(c3)OCO4)c2n1`, for which the inhibition was 1.48% (inactive).
Regarding `Cc1cc(C)n2nc(N)c(N=Nc3ccc(Cl)cc3)c2n1`, the inhibition was 5.04% (inactive).
Turning to `CC(C)CNC(=S)N(CCN(C)C)Cc1cc2cc3c(cc2[nH]c1=O)OCCO3`, the inhibition was -7.36% (inactive).
Regarding `COc1ccc(OC)c(NC(=O)CSc2nncc(=O)n2N)c1`, the inhibition is -3.14% (inactive).
In the case of `CC(=O)N1CC(C)Sc2ccc(S(=O)(=O)NC3CCCCC3)cc21` (configuration not stated) it was 0.78% (inactive).
For `NC(=O)NCC(=O)N1CCC(C(O)(c2ccccc2)c2ccccc2)CC1`, the inhibition was -4.38% (inactive).
The value for `COc1ccc(Cc2nnc(SCC(=O)N3CCc4ccccc4C3)o2)cc1` was -4.27% (inactive); that for `COc1ccc(-c2nnc(SCC(=O)N3CCCC3)o2)cc1` was -2.88% (inactive).
Turning to `Cc1cccc(C)c1OCCOC(=O)c1cccc(S(=O)(=O)N2CCOCC2)c1`, the inhibition was -2.97% (inactive).
`Cc1cccc(C(=O)OCC(=O)N2CCCCCC2)c1O`: the inhibition is 20.7% (inactive).
Turning to `COc1cccc(C(=O)OCC(=O)N2CCc3ccccc3C2)c1OC`, the inhibition is -0.41% (inactive).
In the case of `COc1ccccc1N1CCN(S(=O)(=O)c2ccc(Br)s2)CC1` it was -5.24% (inactive).
In the case of `Cn1nc(C(C)(C)C)cc1NC(=O)Nc1ccc(Cl)cc1` it was 6.33% (inactive); in that of `Cc1c(Cl)cccc1NC(=O)Nc1cc(C(C)(C)C)nn1C`, 2.96% (inactive); in that of `CC(C)c1ccc(OCC(O)CNC(C)c2ccccc2)cc1` (configuration not stated), 15.1% (inactive).
In the case of `COc1ccc(OCC(O)CNC(C)c2ccccc2)cc1` (configuration not stated), the inhibition is -6.83% (inactive).
On to `C[C@H](NC(=O)C1CC(=O)N(c2ccc3c(c2)OCCO3)C1)C(=O)NCc1ccco1` (some centres not stated), for which the inhibition is 0.57% (inactive).
With `COc1ccc(-n2nc3c(N4CCC(C(=O)NCc5ccccc5C)CC4)nnc(C)c3c2C)cc1`, the inhibition was 8.33% (inactive).
Turning to `Cc1ccc(-n2nc3c(N4CCC(C(=O)NCCc5ccccc5C)CC4)nnc(C)c3c2C)cc1`, the inhibition was 5.89% (inactive).
As to `COC(CNC(=O)CNC(=S)N(CCCN1CCOCC1)Cc1cccs1)OC`, the inhibition is 12.5% (inactive).
In the case of `Cc1nc(Nc2ccc(Br)cc2Br)c([N+](=O)[O-])c(=O)[nH]1` it was 0.85% (inactive).
In the case of `CCc1cc2c(Sc3nc4ccccc4s3)ncnc2s1`, the inhibition is 11.1% (inactive).
As for `Cc1sc2ncnc(Sc3nc4ccccc4s3)c2c1C`, the inhibition is -4.93% (inactive).
For the compound `Cc1nc(-c2ccc(S(=O)(=O)Oc3ccccc3Cl)s2)cs1`, the inhibition is 4.35% (inactive).
The value for `O=C(COc1ccc(S(=O)(=O)N2CCOCC2)cc1)N1CCCCCC1` was -3.92% (inactive); that for `COc1ccccc1-c1cc(C(=O)N2CCN(c3ccccc3)CC2)no1` was -4.77% (inactive).
Regarding `COc1ccc(NS(=O)(=O)c2ccc(C)c(C(=O)NNC(=O)c3ccccc3O)c2)cc1`, the inhibition is 5.14% (inactive).
On to `CC(C)(C)c1ccc(C(=O)N2CCN(Cc3ccccc3)CC2)cc1`, for which the inhibition is 4.6% (inactive).

The record behind these values is PubChem BioAssay AID449762 (Southern Research Specialized Biocontainment Screening …, 2010).
